Experimental findings from PubChem BioAssay (NCI) are described below.

The nature of test [1]: NCI Yeast Anticancer Drug Screen. Data for the rad50 strain (AID 155).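 Note: 0% = growth of vehicle-only cultures of the same strain.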 The note with it: S. cerevisiae rad50 strain growth inhibition; at 50.0 µM; hits give high values. Put shortly:
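Relative growth inhibition (compound vs vehicle) was measured in yeast with a defined repair-gene alteration.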

A short description of test [2]: NCI Yeast Anticancer Drug Screen. Data for the mec2-1 strain (AID 157). The note with it: S. cerevisiae mec2-1 strain, at 50.0 µM, hits give high values. The method, boiled down:
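Strain: mec2-1 (DNA repair/cell cycle alteration). Compound exposure, then growth measured; inhibition expressed relative to vehicle.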

Test [3] in a line: NCI Yeast Anticancer Drug Screen. Data for the sgs1 mgt1 strain (AID 161).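 Note: 0% = growth of cultures given vehicle only.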 The note with it: S. cerevisiae sgs1 mgt1 strain, at 50.0 µM, hits give high values. Put shortly:
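Genetically altered yeast, compound exposure, growth inhibition relative to vehicle.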

A short description of test [4]: NCI Yeast Anticancer Drug Screen. Data for the cln2 rad14 strain (AID 165).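 Note: 0% = growth equal to vehicle treated cultures.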 Conditions: S. cerevisiae cln2 rad14 strain, at 50.0 µM, hits give high values. The method, boiled down:
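Compounds are applied to the cln2 rad14 yeast strain, and growth is then compared with that of vehicle-treated cultures to give inhibition.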

Test [5] is described as follows: NCI Yeast Anticancer Drug Screen. Data for the bub3 strain (AID 167). Conditions: S. cerevisiae bub3 mutant strain, at 50.0 µM, hits give high values. The method, boiled down: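 Screening used yeast with an engineered genetic alteration affecting cell cycle control. Compound-exposed cultures were compared with vehicle cultures, and reduced growth was taken as inhibition.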

Test [6] is described as follows: NCI Yeast Anticancer Drug Screen. Data for the mlh1 rad18 strain (AID 175). The note with it: S. cerevisiae mlh1 rad18 strain growth inhibition; at 50.0 µM; hits give high values. The method, boiled down: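 Read-out is yeast growth inhibition, calculated against vehicle-only controls. The compound was applied to a strain engineered with DNA damage repair alterations.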

This is part of a sample that, as a whole, favours compounds with a hit. Of some 79,000 tested, about 15% had one in any assay. Values without a mark were called inactive. Calls of active or inactive are those of the source. Cut-off read from the data, not from the text of the source: active = growth inhibition above about 70%; inactive = the rest.

Turning to `CNC(=S)c1nnsc1N`, the growth inhibition in test [1] is 1.7%; in test [2], -0.8%; in test [3], 21.6%; in test [4] it was -2.45%; in test [5] it was 6.3%; in test [6], -0.4%.

In the case of `O=C=NC(c1ccccc1)(c1ccccc1)c1ccccc1`, the growth inhibition in test [1] was -4.25%; in test [2] it was -18.1%; in test [3] it was 1.65%; in test [4], 11.5%; in test [5], -5.5%; in test [6], 13.2%.

`COc1ccc(-c2nc3ccccc3c(=S)n2OC(C)=O)cc1`: the growth inhibition was 68.5% in test [1]; 77.2% (active) in test [2]; 82.1% (active) in test [3]; 27.2% in test [4]; 90.2% (active) in test [5]; 78.2% (active) in test [6].

As for `C=C(C)C1CC2(C)C(C)CC(OC(=O)/C(C)=C\C)CC2C(OC(=O)/C(C)=C\C)C1O` (configuration not stated), the growth inhibition is 31.2% in test [1]; -9.65% in test [2]; 31.2% in test [3]; -9.6% in test [4]; -1% in test [5]; -12.9% in test [6].

Regarding `CCOc1cc2c(cc1O)/C(=N/NS(=O)(=O)c1ccc(C)cc1)C[C@@H]1[C@@H]2CC[C@]2(C)[C@@H](O)CC[C@@H]12`, the growth inhibition was 33.9% in test [1]; 26.9% in test [2]; 4.05% in test [3]; 35.4% in test [4]; 14.1% in test [5]; 4.4% in test [6].

As to `N#CC1(C#N)N[C@@H](c2ccsc2)[C@H]2C(=O)N(c3ccccc3)C(=O)[C@H]21`, the growth inhibition in test [1] is 5.6%; in test [2] it was -8.2%; in test [3], 3.75%; in test [4], 8.5%; in test [5], -6.95%; in test [6] it was -4.05%.

Take `CC(C)(C)c1cc(C2COC(=O)COCCOCC(=O)OCCOCCO2)cc(C(C)(C)C)c1O` (configuration not stated): the growth inhibition in test [1] was 12.5%; in test [2], -13.8%; in test [3] it was -10.4%; in test [4], 4.4%; in test [5], -23.3%; in test [6] it was -60.5%.
